# In PubChem BioAssay AID2685 (National Center for Advancing Translational Sciences (NCATS), 2010):
# Several values for one entry are separate records, joined by “and”; a condition that tells them apart may be missing. Equal values may be shown once. Hit rate of the full screen: of about 320,000 compounds, about 2,100 (0.66%) were called active. Another 53% or so got no clear call; they are omitted. Calls come from the whole dose curve; as a rule, active = well fitted inhibition curve with a large enough effect in the signal ratio, with a control signal flat (not every such curve was filed as active); inconclusive = small, poorly fitted or top-dose-only effect, or effect the other way, or a change in a side signal; inactive = flat fitted curve, though single readings scatter; the % refers to the signal ratio. The full list was thinned out, with actives kept by preference.
# Experiment: qHTS Assay for Lipid Storage Modulators in Drosophila S3 Cells;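 for cell number change: cells counted by Cell Tracker Red CMTPX staining in the red channel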; for lipid storage change, negative = inhibition: % is set by controls: 0 for no effect and ±100 for the full control effect
# Conditions: BODIPY lipid droplet fluorescence, 18-24 h, cells fed with added oleic acid; cell number change: measured here: cell count max response; series mostly up to 46.1 µM; lipid storage change, negative = inhibition: at the top concentration
# Method in brief: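 Laser-scanning cytometry quantifies lipid droplet accumulation (500–530 nm total intensity; droplet/cell object ratio) in oleic acid-fed (400 uM added) Drosophila S3 cells treated with a concentration series. 20 uM Triacsin C defined 100% inhibition.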
# Potency is the fitted concentration of half-maximal effect.
SMILES,"lipid storage change, negative = inhibition",cell number change,Potency,outcome
CCc1ccc(NC(=O)NCC2CCN(Cc3cccc(Cl)c3)CC2)cc1,-2.08% (inactive),-23.4%,,
CN1CCC(N(C)C(=S)NC(=O)C23CC4CC(CC(C4)C2)C3)CC1,-6.23% (inactive),-1.68%,,
O=C(NCC(F)(F)F)Nc1nnc(C(F)(F)F)s1,,0.475%,,inactive
COc1ccc(/C=C/C(=O)c2ccc([N+](=O)[O-])o2)cc1,-7.12% (inactive),5.86%,,
Cc1cccc(C)c1NC(=O)C(C)N1CCCC1 (stereo not given),-11.2% (inactive),0.595%,,
O=C(NC1CCCC1)C(c1ccsc1)N(C(=O)Cc1cccs1)c1ccc(F)cc1 (stereo not given),-14.8% (inactive),-21.2%,,
COc1cccc(-c2cccc(NC(=O)C3CCN(CC4CCOC4)CC3)c2)c1 (stereo not given),,-23.3%,16.4 µM (active),
CN(CC(=O)Nc1ccc(N2CCOCC2)cc1)C(=O)C12CC3CC(CC(C3)C1)C2,,0.396%,,inactive
CC(C(=O)N1CCc2ccccc2C1)N(c1ccccc1)S(C)(=O)=O (stereo not given),,-18%,2.06 µM (active),
NC(=O)N/N=C/C=C/c1ccccc1,-3.42% (inactive),-8.08%,,
C=C1CCC[C@]2(C)C[C@H]3OC(=O)C(CN4CCOCC4)[C@H]3C[C@@H]12 (stereo not given in full),,-15.3%,8.2 µM (active),
CCCN1C(=O)c2ccc(C(=O)NC3=NCCS3)cc2C1=O,,,,inactive
COc1cccc2c1OC1(C)CC2NC(=O)N1c1cccc(C(=O)N2CCN(c3ccccc3)CC2)c1 (stereo not given),0.139% (inactive),3.44%,,
NC(=O)C(c1ccc(Cl)cc1)c1ncc(C(F)(F)F)cc1Cl (stereo not given),20.1% (inactive),6.15%,,
Cc1ccccc1CNS(=O)(=O)c1c(C)[nH]c(C)c1C(=O)N1CCCCC1,,-3.58%,,inactive
Cc1cc(NC(=O)CN2C(=O)NC3(CCC(C)CC3)C2=O)no1 (stereo not given),,5.62%,,inactive
O=C(CSc1ccc(Cl)cc1)Nn1cnnc1,,7.58%,16.4 µM (active),
Cc1ccc(NC(=O)Cn2c(O)c(N=NC(N)=O)c3ccccc32)cc1,-14.8% (inactive),-8.5%,,
Cc1ccc(-c2ccc(CCC(=O)O)n2Cc2ccco2)cc1,,19.5%,,inactive
COc1cc2c(cc1OC)C1Cc3ccc(OC)c(OC)c3C[N+]1([O-])CC2 (stereo not given),0.646% (inactive),8.62%,,
O=C(COC(=O)CCN=C1NS(=O)(=O)c2ccccc21)NNC(=O)c1ccccc1,-1.99% [at 0.0737 µM] (inactive),-17.2%,,
COc1ccc(CCN(/C=C2\Sc3ccccc3C2=O)C(C)=O)cc1OC,-6.81% (inactive),23.5%,,

SMILES,"lipid storage change, negative = inhibition",cell number change,Potency,outcome
COc1cc(/C=C/C(=O)c2ccc(NS(=O)(=O)c3ccc(C)cc3)cc2)cc(OC)c1O,-10.6% (inactive),-14.2%,,
COc1cccc(CNC(=O)COc2cc3c(c4oc(=O)cc(C)c24)CCC(C)(C)O3)c1,,-18.8%,1.3 µM (active),
O=C(CCC(=O)N1CCOc2ccccc21)Nc1cc(F)ccc1F,-28.3% (inactive),-2.02%,,
Cc1cc(/C=C2\SC(=O)N(CC(=O)Nc3ccccc3F)C2=O)c(C)n1C,-0.336% (inactive),1.47%,,
CCC(=O)Nc1nnc(SCCOC)s1,,,,inactive
Cc1ccc(N=Cc2c(O)n(C)c(=O)n(C)c2=O)nc1,1.38% (inactive),3.34%,,
C[C@]12C=CC(=O)C=C1CC[C@@H]1[C@@H]2C(=O)C[C@@]2(C)[C@H]1CC[C@]2(O)C(=O)CO,,21.3% and -3.16%,inactive,
COc1cccc(NC(=O)CN(C)C(=O)CSc2ccc3c(c2)OCCO3)c1,,2.81%,,inactive
CCc1cc2c(-c3ccccc3)cc(=O)oc2cc1OCC(C)=O,,-1.82%,0.651 µM (active),
COc1ccc(/C=C2\SC(=Nc3ccccc3)NC2=O)cc1,-17.6% (inactive),-6.61%,,
Cc1ccc(NC(=O)C(C)SCC(=O)Nc2ccc(F)cc2)cc1S(=O)(=O)N1CCOCC1 (stereo not given),19.8% (inactive),,,
Cc1ccc(CC(=O)Nc2ncc([N+](=O)[O-])s2)cc1,-18.5% (inactive),2.17%,,
CNC(=O)C1CCC(=O)N1Cc1ccccc1Cl (stereo not given),,-10.4%,29.1 µM (active),
COc1ccc(Cl)cc1NC(=O)CN(C)C1CCCCC1,,-8.15%,,inactive
CCOC(=O)CSc1ncnc2c1cnn2-c1ccccc1,0.461% (inactive),-3.98%,,
COc1ccc(C(=O)NCC2(c3ccccc3)CCOCC2)cc1,3.47% (inactive),16.9%,,
CCOC(=O)N1CCN(CC(O)c2c[nH]c3ccccc23)CC1 (stereo not given),1.13% (inactive),14.4%,,
O=C(NCCO)c1cccc(Cl)c1,,-4.89%,25.9 µM (active),
Cc1cc(NC(=O)C(C)SCC(=O)OC(C)C(=O)Nc2ccccc2C)no1 (stereo not given),27.6% (inactive),31.1%,,
CC(=O)N1CCCc2cc(S(=O)(=O)NC(C(=O)NC3CCCCC3)C(C)C)ccc21 (stereo not given),-0.23% (inactive),13.4%,,
CN1C(=S)SC(C)(C)C1NO (stereo not given),,1.23%,,inactive
C1=C(CCNc2ncnc3nc[nH]c23)CCCC1,,-23.9%,16.4 µM (active),
